PubChem BioAssay (NCATS)
Results filed as inconclusive are left out. Activity calls are given as the source filed them. Calls follow the shape of the dose curve; as a rule, active = well fitted curve in the direction sought with a large enough effect; inconclusive = small, poorly fitted or top-dose-only effect, or another doubt; inactive = no such curve, though single readings can be large; an effect the other way counts as inactive or inconclusive.

Assays:
[1] = qHTS assay for measurement of the activity of small molecule inhibitors on Zika virus induced Caspase-3 activity in human iPSC derived neural progenitor cells (hNPCs) (AID 1224857); also: nearly all actives have a fitted effect of over 65% in size
Procedure, shortened: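 In medium with heparin 2 ug/ml and cyclopamine 2 uM, hNPCs (350 cells/well) received compound for one hour and then Zika virus at 2 FFU/cell; caspase activity was measured by Caspase-Glo 3/7 luminescence 6 h post-infection.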

[2] = qHTS assay for measurement of the activity of small molecule inhibitors on Zika virus induced Caspase-3 activity in human astrocytoma cells (AID 1224859)
Procedure, shortened: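 A cell-based luminescent caspase-3/7 assay used SNB-19 cells infected with ZIKV (2 FFU/cell) for 6 h following 1 h compound pretreatment.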

[3] = NS1 protein of Zika virus - qHTS assay to identify small molecule inhibitors in human HEK 293 cells (AID 1347053); also: series mostly up to about 46 µM; nearly all actives have a fitted effect of over 55% in size
Procedure, shortened: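 Following 20 h seeding, HEK 293 cells took compound, then 1 h later ZIKV MR766 (MOI = 0.5). Incubation ran 24 h at 37 C before TR-FRET detection of NS1; a drop in signal indicates inhibition.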

[4] = qHTS of pediatric cancer cell lines to identify multiple opportunities for drug repurposing: Primary screen for TC32 cells (AID 1347089); also: nearly all actives have a fitted effect of over 60% in size
Procedure, shortened: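 qHTS, TC32, 48 h drug treatment, CellTiter-Glo luminescence as a proxy for metabolically active cells; primary top concentration 46 µM (MIPE 11-pt, NPC 8-pt); confirmatory 11-pt.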

[5] = qHTS of pediatric cancer cell lines to identify multiple opportunities for drug repurposing: Primary screen for DAOY cells (AID 1347090); also: series mostly up to about 46 µM; nearly all actives have a fitted effect of over 55% in size
Procedure, shortened: (§1)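 Viability measured as metabolically active cells via CellTiter-Glo luminescence following 48 hours of compound exposure, 11-point dilutions in confirmatory testing. 500-1,000 cells/well plated 5 hours before dosing; controls were DMSO and 2.3 µM bortezomib.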

[6] = qHTS of pediatric cancer cell lines to identify multiple opportunities for drug repurposing: Primary screen for SJ-GBM2 cells (AID 1347091)
Procedure, shortened: as §1

[7] = qHTS of pediatric cancer cell lines to identify multiple opportunities for drug repurposing: Primary screen for A673 cells (AID 1347092); also: nearly all actives have a fitted effect of over 45% in size
Procedure, shortened: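 Luminescence from CellTiter-Glo, taken after 15 min at room temperature, served as the proxy for metabolically active cells following 48 h treatment. Both potency and efficacy were taken from curves fitted to the titration data.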

[8] = qHTS of pediatric cancer cell lines to identify multiple opportunities for drug repurposing: Primary screen for SK-N-MC cells (AID 1347093); also: series mostly up to about 46 µM
Procedure, shortened: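 Metabolically active cells were quantified by ATP-dependent luminescence (CellTiter-Glo, 15 min at room temperature) following 48 h treatment. Cells had been plated at 500-1,000 per well and settled for 5 h beforehand.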

[9] = qHTS of pediatric cancer cell lines to identify multiple opportunities for drug repurposing: Primary screen for BT-37 cells (AID 1347094); also: series mostly up to about 57 µM
Procedure, shortened: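 Cells plated at 500-1,000/well in growth medium, compounds added after 5 h. MIPE tested at 11 points (from 0.78 nM), NPC at 8 points (from 0.59 nM). CellTiter-Glo luminescence after 48 h; concentration-response curves from primary screen.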

Measured: Potency

CC1(C)OC(=O)Nc2ccc(Br)cc21
inactive: all assays above

COc1ccc2nc(SCc3ncc(C)c(OC)c3C)[nH]c2c1
inactive: all assays above

Nc1ccc(C(=O)OCC(O)CO)cc1 (configuration not stated)
not listed: [8]
inactive: all other assays above

CC(Oc1c(Cl)cccc1Cl)C1=NCCN1 (configuration not stated)
inactive: all assays above

CN=C(N)NC(=O)Nc1c(C)cccc1C
inactive: all assays above

CN1Cc2cc(C(=O)N3CCC(C4CCNCC4)CC3)ccc2NC(CC(=O)O)C1=O (configuration not stated)
inactive: all assays above

COc1ccc2c(c1)CCCC2=O
inactive: all assays above

CN(C)CCN1CCN(c2cccc(Cl)c2)C1=O
inactive: all assays above

CCN(CC)CCN
inactive: all assays above

Clc1ccc2c(c1)Nc1ccccc1S2
not listed: [8]
inactive: all other assays above

CC(COc1ccccc1)NN (configuration not stated)
not listed: [8]
inactive: all other assays above

CCOC(=O)NNc1nncc2ccccc12
inactive: all assays above

CC(=O)c1ccc(O)c(C(N)=O)c1
not listed: [8]
inactive: all other assays above

Nc1ncnc2nc[nH]c12
inactive: all assays above

CCC(=O)O[C@H]1[C@H](O[C@@H]2[C@@H](C)[C@H](O[C@H]3C[C@@](C)(OC)[C@@H](O)[C@H](C)O3)[C@@H](C)C(=O)O[C@H](CC)[C@@](C)(O)[C@H](O)[C@@H](C)C(=O)[C@H](C)C[C@@]2(C)O)O[C@H](C)C[C@@H]1N(C)C
inactive: all assays above

CCCC(=O)Nc1ccc(O)c(C(C)=O)c1
inactive: all assays above

Cc1cccc(OCC(O)CNC(C)(C)C)c1C (configuration not stated)
inactive: all assays above

O=C1CC[C@H](C(=O)N2CCCCC2)N1
inactive: all assays above

C=C(C)C(=O)OCC(O)CO (configuration not stated)
inactive: all assays above

O=C(C1CCCCC1)N1CC(=O)N2CCCc3ccccc3C2C1 (configuration not stated)
inactive: all assays above

CC(C)(c1ccc(O)cc1)c1ccc(O)cc1
not listed: [8]
inactive: all other assays above

CNC(=O)c1c(I)c(NC(C)=O)c(I)c(C(=O)O)c1I
inactive: all assays above

COc1ccc(CCC(C)=O)cc1
inactive: all assays above
